Laboratory results taken from PubChem BioAssay (NCI).
About 83,000 compounds went through this panel and 20% of them were active in at least one assay; those are over-represented in the sample as a whole.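 A percent growth of 40 corresponds to 60% growth inhibition; 0 means no net growth; -100 means all cells died. Active threshold: below 10.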 A number with no mark means an inactive call. Calls of active or inactive are those of the source.

Legend:
Test in all cases: NCI-60 one-dose screen, 48 h (100 = growth as untreated, 0 = no growth, -100 = all killed)
Details in all cases: 10 µM unless noted
NCI-H23 lung = system: NCI-H23 lung
NCI-H226 lung = system: NCI-H226 lung
NCI-H322M lung = system: NCI-H322M lung
HOP-62 NSCLC = system: HOP-62 NSCLC
NCI-H460 lung = system: NCI-H460 lung
HOP-92 NSCLC = system: HOP-92 NSCLC
NCI-H522 lung = system: NCI-H522 lung
A549/ATCC NSCLC = system: A549/ATCC NSCLC
786-0 renal = system: 786-0 renal
COLO 205 colon = system: COLO 205 colon
DU-145 prostate = system: DU-145 prostate
K-562 leukemia = system: K-562 leukemia
MALME-3M melanoma = system: MALME-3M melanoma
MDA-MB-231 breast = system: MDA-MB-231 breast
RXF 393 renal = system: RXF 393 renal
SF-268 CNS = system: SF-268 CNS
SF-295 CNS = system: SF-295 CNS
SF-539 CNS = system: SF-539 CNS
UACC-257 melanoma = system: UACC-257 melanoma
M14 melanoma = system: M14 melanoma

Row | SMILES | growth (NCI-H23 lung) | growth (NCI-H226 lung) | growth (NCI-H322M lung) | growth (HOP-62 NSCLC) | growth (NCI-H460 lung) | growth (HOP-92 NSCLC) | growth (NCI-H522 lung) | growth (A549/ATCC NSCLC) | growth (786-0 renal) | growth (COLO 205 colon) | growth (DU-145 prostate) | growth (K-562 leukemia) | growth (MALME-3M melanoma) | growth (MDA-MB-231 breast) | growth (RXF 393 renal) | growth (SF-268 CNS) | growth (SF-295 CNS) | growth (SF-539 CNS) | growth (UACC-257 melanoma) | growth (M14 melanoma)
1 | Nc1c(F)cc(-c2nc3cc(F)ccc3[se]2)cc1F | 49.4% | -11.3% (active) | 70.8% | 58.9% | 14.5% | 74.8% | 84.8% | 46.5% | 104% | 13.4% | 99.8% | 85.8% | 101% | 54.6% | 105% | 91.4% | 87.8% | 96.3% | 101% | 90%
2 | O=C(CC1(O)C(=O)N(Cc2ccccc2)c2ccc(Br)cc21)c1ccc(C(=O)NCC2CCC3(CC2)OOC2(CCCCC2)OO3)cc1 (stereo not given) | -74.3% (active) | -33% (active) | 73.9% | -55.6% (active) | -41% (active) | -74.1% (active) | 2.53% (active) | -61.1% (active) | -70.7% (active) | -49.5% (active) | -98.8% (active) | -5.58% (active) | -68.1% (active) | -73.9% (active) | -76.5% (active) | -1.12% (active) | 29.3% | -85.1% (active) | 57% | 41.9%
3 | CCn1c2ccccc2c2cc(C(=O)c3ccc(C)c4ccccc34)ccc21 | 5.37% (active) | 32.8% | 28.1% | 9.22% (active) | 10.6% | 40.6% | 0.105% (active) | 6.07% (active) | 17.6% | -16.3% (active) | 17.9% | 4.51% (active) | 74.4% | 26.4% | 15% | 19.8% | 11.6% | -5.79% (active) | 36.9% | 2.37% (active)
4 | CS(=O)(=O)CCN1CC2CCCC(C2)C1 | 99.7% | 121% | 127% | 103% | 110% | 109% | 97.9% | 99.9% | 95.6% | 99% | 102% | 113% | 111% | 105% | 107% | 102% | 108% | 100% | 104% | 98.6%
5 | Cn1cccc1C1CC(=O)N(CCC[Se]C#N)C1=O (stereo not given) | -25.4% (active) | -46.1% (active) | 11.1% | -75.7% (active) | -0.959% (active) | -40.8% (active) | 23.5% | -38.6% (active) | -73.2% (active) | 70.1% | -76% (active) | 16.2% | -30.1% (active) | -45.3% (active) | -48.7% (active) | -31.8% (active) | -58.2% (active) | -81.2% (active) | -70.6% (active) | 4.09% (active)
6 | COC(=O)[C@@H](C)C[C@H](Cc1ccccc1)NC(=O)c1csc([C@@H](C[C@H](C(C)C)N(C)C(=O)[C@@H](NC(=O)[C@H]2CCCCN2C)C(C(F)(F)F)C(F)(F)F)OC(C)=O)n1 | 44.8% | 56.7% | 37% | 15.1% | 5.59% (active) | 12.4% | -8.2% (active) | 12.8% | -5.39% (active) | -50.6% (active) | 11.4% | 8.83% (active) | 65.8% | 6.65% (active) | 46% | 18.3% | 9.85% (active) | -11.1% (active) | 52.4% | -20.3% (active)
7 | C=CC[Se]C(=O)c1ccccc1OC(C)=O | -21.6% (active) | 28.1% | -17% (active) | -7.57% (active) | -13.4% (active) | 15.2% | 47.1% | 0.797% (active) | -7.14% (active) | 36% | 1.76% (active) | 46.8% | 30.9% | -25.5% (active) | -21% (active) | 27.1% | -29.4% (active) | -82.4% (active) | 5.44% (active) | -6.78% (active)
